Data on 40 compounds can be found in PubChem BioAssay (Tox21).

“And” between values parts separate entries of the source, which are not always exact repeats. Equal values may be shown once. Records with an inconclusive call do not appear. A call without a number means that no potency is given here. The source made the active and inactive calls. The call rests on the fitted dose curve; in most records, active means well fitted inhibition curve with a large enough effect in the repeat runs; inconclusive means weak or mixed curves; inactive means no such curve, though single readings can be large or run the other way. Residues, ends and D or L forms follow the SMILES beside them.
Potency means the concentration at half of the fitted maximal effect.

A short description of the experiment: qHTS assay to identify small molecule antagonists of the thyroid receptor (TR) signaling pathway (AID 743065). Further: nearly all actives have a fitted effect of over 55% in size. To be noted: GH3.TRE-Luc, T3-stimulated luciferase inhibition, 23.5 h; series mostly up to 70.3 µM. From the text:
U.S. Tox21 Program National Center for Advancing Translational Sciences [NCATS] NIH Chemical Genomics Center [NCGC] U.S. Environmental Protection Agency [EPA] National Institutes of Environmental Health Sciences [NIEHS] National Toxicology Program [NTP] U.S. Food and Drug Administration [FDA] Tox21 Assay Overview: Thyroid receptor (TR), a nuclear hormone receptor, plays an important role in development, proliferation, differentiation, metabolism, brain function, and cardiovascular system. […] To profile the Tox21 10K compound library in TR signaling, a cell-based GH3-TRE-Luc assay (GH3.TRE-Luc cell line, developed by the laboratory of Dr. Albertinka J. Murk, Wageningen University) was used to measure the inhibition of TR. GH3 (rat pituitary tumor) cells stably expressing a TR activity sensor consisting of two TR response elements and a luciferase reporter gene.
Tox21 Assay Protocol Summary: GH3.TRE-Luc cells were dispensed at 1500 cells/4 uL/well into 1536-well white solid bottom plates using a Multidrop Combi dispenser (Thermo Fisher Scientific Inc., Waltham, MA). After the assay plates were incubated at 37 C for 4 hours, 23 nL of library compound or DMSO controls was transferred to the assay plates by a pintool station (Kalypsys, San Diego, CA), followed by addition of 1 ul of T3 (1 nM, final concentration in the wells) to stimulate TR transactivation. The assay plates were incubated at 37 C for 23.5 h, and then 1 uL of CellTiter-Fluor reagent (Promega, Madision, WI) of measuring cytotoxicity was added to each well using a Bioraptr Flying Reagent Dispenser (FRD) workstation (Beckman Coulter, Indianapolis, IN, USA). The plates were incubated at 37 C and 5% CO2 for additional 30 min, and fluorescence intensity was measured by a ViewLux plate reader (PerkinElmer, Shelton, CT). For measuring luciferase reporter gene activity, 4 uL of ONE-Glo Luciferase Assay reagent (Promega) was added to each well using a Bioraptr FRD (Beckman Coulter), followed by 30 min incubation at room temperature. The luminescence intensity of plates was recorded by a ViewLux plate reader (PerkinElmer, Shelton, CT).
For orientation: In qHTS, concentration-response curves come from the screen itself.
`O=S(=O)(O)c1ccc2cc(O)ccc2c1`: the Potency result is “inactive”. For `O=C(O)c1cccnc1` the value was “inactive”.

For the compound `O=C(c1ccccc1)C(O)c1ccccc1` (stereo not given), the Potency entry is “inactive”. Take `CC(C)[C@@H]1CC[C@@H](C)C[C@H]1O`: the Potency entry was “inactive”. Under `COc1ccc2[nH]cc(CCNC(C)=O)c2c1` stands “inactive”; under `NNC(=O)c1ccncc1`, “inactive”; under `O=c1ccc2ccccc2o1`, “inactive”. Regarding `CCOc1ccc(NC(=O)CC(C)O)cc1` (stereo not given), the Potency result was “inactive”. For `NC(N)=NC(=O)c1nc(Cl)c(N)nc1N`, the Potency was 21.1 µM (active) and 54.8 µM (active). For `O=C(O)CCC(=O)O` the value was “inactive”; for `Cn1cc[nH]c1=S`, “inactive”. For `O=c1cc[nH]c(=S)[nH]1` the value was “inactive”; for `NC(N)=O`, “inactive”.

Turning to `Nc1ccc(S(=O)(=O)c2ccc(N)cc2)cc1`, the Potency entry is “inactive”. Under `NC(=O)NC1NC(=O)NC1=O` (stereo not given) stands “inactive”; under `O=NO`, “inactive”. Turning to `Cc1ccccc1C(OCCN(C)C)c1ccccc1` (stereo not given), the Potency was 21.1 µM (active) and 27.3 µM (active). As to `CC(O)C(=O)O` (stereo not given), the Potency entry was “inactive”. With `CNC[C@H](O)c1cccc(O)c1`, the Potency entry is “inactive”. Under `COC(=O)[C@H](Cc1ccccc1)NC(=O)[C@@H](N)CC(=O)O` (H-Asp-Phe-OMe) stands “inactive”; under `CCCCCCCCCCCCCCCC(=O)O`, “inactive”; under `CC(O)CO` (stereo not given), “inactive”. As for `NS(=O)(=O)c1cc(C(=O)O)c(NCc2ccco2)cc1Cl`, the Potency entry was “inactive”. Under `O=C(O)CCCCCCCC(=O)O` stands “inactive”; under `CCCC(CCC)C(=O)O`, “inactive”. On to `Cc1noc(NS(=O)(=O)c2ccc(N)cc2)c1C`, for which the Potency entry was “inactive”. For `O=C1NC(=O)c2ccccc21` the value was “inactive”; for `CC(=O)NS(=O)(=O)c1ccc(N)cc1`, “inactive”; for `C/C=C/c1ccc(OC)cc1`, “inactive”.

For the compound `CC(=O)OCC(COC(C)=O)OC(C)=O`, the Potency result is “inactive”. Under `Cc1ccc(C)c(OCCCC(C)(C)C(=O)O)c1` stands “inactive”; under `Nc1ccn([C@H]2CC[C@@H](CO)O2)c(=O)n1`, “inactive”. Under `Cc1cn([C@H]2C[C@H](N=[N+]=[N-])[C@@H](CO)O2)c(=O)[nH]c1=O` stands “inactive”; under `C[C@]12C=CC(=O)C=C1CC[C@@H]1[C@@H]2[C@@H](O)C[C@@]2(C)[C@H]1CC[C@]2(O)C(=O)CO`, “inactive”. Under `CCCCC1C(=O)N(c2ccccc2)N(c2ccccc2)C1=O` stands “inactive”; under `C1N2CN3CN1CN(C2)C3`, “inactive”.

In the case of `O=S(=O)(O)NC1CCCCC1`, the Potency result was “inactive”.

Turning to `Cc1cc(=O)[nH]c(=S)[nH]1`, the Potency result was “inactive”.

As to `CCCCC(CC)COC(=O)/C=C/c1ccc(OC)cc1` (stereo not given), the Potency result was “inactive”.

Turning to `OCCc1ccccc1`, the Potency result is “inactive”.
